# Screens: PubChem BioAssay, several laboratories
# HSF1 inh = HSF1 inhibition; activity change, negative = inhibition, % at 7.5 µM (by protocol); 300,000 compounds, 0.77% hits; NIH3T3-HGL HSE-luciferase, MG132-induced, luminescence 8 h; stronger effect = lower value; AID 2098;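 active = more than half of replicate wells show activity change below -50%, luminescence cut by over half; inconclusive = some wells, but at most half, below -50%; inactive = no replicate well below -50%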;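 also: luciferase reports HSF-1 transcriptional activity via heat shock element; 0% = median of DMSO wells and -100% = zero luminescence signal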
# NALP1 inh = NALP1 inhibition | AID 2071 | S. cerevisiae NALP1/ASC/caspase-1 growth, X-gal OD620, 72 h | inhibition, % at 10 µM | 280,000 compounds, 0.61% hits; in the data active = inhibition mostly above about 24%, no sharp cut-off; inactive = mostly below about 32%
# HSF-1 act = increases HSF-1 driven luciferase reporter signal. activation, % at 9 µM. 300,000 compounds, 1.7% hits. NIH3T3-HGL HSF-1 luciferase reporter, MG132, 8 h; 100% = twice DMSO control signal;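 active = mean replicate activation of at least 50% with a set share of replicates each reaching 50%; inconclusive = only one of those two conditions met; inactive = mean below 50% and too few replicates reaching it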;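 also: 0% = median of the neutral control wells and 100% = twice that signal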
# HSP90 refold inh = blocks HSP90-mediated luciferase refolding in reticulocyte lysate. Rabbit reticulocyte lysate, luciferase refolding luminescence, 3 h. 290,000 compounds, 0.91% hits. inhibition, % at 5.6 µM;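 active = inhibition above the screen-wide mean plus 3 SD, computed separately per campaign, cut at about 16% in these data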;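 also: 0% = DMSO wells and 100% = 60 µM geldanamycin wells; inhibitors lower the luminescence because luciferase stays unfolded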
# Hsp70 activator = transcriptional activators of Hsp70; HeLa Hsp70 promoter luciferase reporter, luminescence; scaled: vehicle 0, proteasome-inhibitor control 100%; activation, % at 10 µM; 200,000 compounds, 0.04% hits; AID 1203;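 active = activation above the mean across all tested compounds plus 3 SD, cutoff set per campaign, cut at about 5.5% in these data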;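 also: 100% = MG132 at 30 µM as the positive control and 0% = DMSO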
# pCIP destab = p/CIP protein destabilization; Q05BA5; 290,000 compounds, 0.01% hits; F442A p/CIP-EGFP cells, EGFP fluorescence, 16 h; decrease of EGFP signal, % at 10 µM;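 active = EGFP signal decrease of at least 30% at 10 µM or well 3 SD below plate mean, unless failing retest; inactive = the rest, including hits failing retest or dose response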
# * hit, by the source's call; ? = inconclusive; nt = not tested or not shown. Hits are enriched below; roughly 3.8% of the tested compounds scored in any of these assays.
SMILES,HSF1 inh,NALP1 inh,HSF-1 act,HSP90 refold inh,Hsp70 activator,pCIP destab
N#CCCN1CCN(Cc2ccccc2)CCC1=O,7,0,9,-1,nt,-1
CC(C)CCNC(=O)CN(Cc1ccccc1)C(=O)CCC(=O)Nc1ccccn1,-7,11,18,5,nt,-7
O=C(COC(=O)[C@H](Cc1c[nH]c2ccccc12)NC(=O)c1ccc(Cl)cc1)Nc1ccc2c(c1)OCO2,12,-1,18,7,0,2
O=C(Nc1ccccn1)C1CCN(c2ncnc3c2nc2n3CCCCC2)CC1,-7,19,-14,0,nt,-7
S=C(NCc1ccco1)N/N=C/c1ccc(Cl)cc1,35,15,95*,2,0,-9
CCCCC(C(=O)NC1CCCC1)N(C(=O)c1snc(C(N)=O)c1N)c1ccc(OCC)cc1 (configuration not stated),16,17,19,-4,nt,-2
Oc1ccc2ccccc2c1CN1CCN(c2ccccc2)CC1,294,45,375*,5,0,-3
Cc1cccc(NC(=O)CC(C)S(=O)(=O)c2ccc3c(c2)NC(=O)CO3)c1C (configuration not stated),56,-96,105*,4,nt,-7
COc1ccccc1NC(=O)c1ccc([N+](=O)[O-])o1,-86*,nt,-88,nt,nt,nt
Cc1ccc(C(=O)O/N=C(\N)Cc2cccc3ccccc23)cc1,17,19,64*,10,nt,-5
CCN1CCN(c2nc3c(c(=O)[nH]c(=O)n3C)n2CCSc2nc3ccccc3s2)CC1,-4,17,8,3,0,-22
OCCN(Cc1ccccc1)Cc1ccccc1Cl,3,-40,13,-3,-1,-4
COc1ccc(CCNC(=O)c2cc(=O)c3cc(C)ccc3o2)cc1,3,16,-4,-1,nt,-2
CCOc1ccc2nc(COC(=O)c3cccs3)c(C(=O)c3ccccc3)[n+]([O-])c2c1,-16,30,-20,0,0,3
O=C1/C(=C\c2ccccc2)CCc2c1[nH]c1ccccc21,59,32,109*,-4,0,3
Oc1c(Br)cc(Br)cc1C=Nc1cccc2ncccc12,37,nt,62*,nt,nt,nt
COC(=O)C1=C(C)N(Cc2ccco2)C(=O)C1,-60*,9,-69,3,0,8
COc1ccccc1-c1cc2nc(C)c(CCC(=O)NCc3ccc(F)cc3)c(C)n2n1,8,nt,7,-5,nt,3
Nc1c2c(nc3sc4c(c13)CCCCC4)CCCCC2,-14,64*,-2,4,0,2
COc1ccc(/C=C/c2nc3ccccc3n2C)cc1,-10,20,-22,40*,0,4
c1cc(CSc2nnc(-c3ccc4c(c3)OCO4)o2)ccn1,16,0,31,-2,0,-2
COCCNc1c(-c2ccc(O)cc2)nc2ccc(Cl)cn12,29,2,31,-1,0,-1
CC(C)(C)c1ccc(-c2noc(CNC(=O)c3ccco3)n2)cc1,-3,14,0,-6,nt,-24
Cn1c(/C=C/c2ccc([N+](=O)[O-])o2)nc2ccccc2c1=O,44,-55,62*,1,0,-44
S=C1NCN(Cc2cccnc2)CN1c1cccc2ccccc12,4,3,2,0,nt,-9
SMILES,HSF1 inh,NALP1 inh,HSF-1 act,HSP90 refold inh,Hsp70 activator,pCIP destab
COc1ccc(S(=O)(=O)NCCCn2ccnc2)cc1C(C)(C)C,-1,17,2,-4,nt,-11
COCCCNC(=S)Nc1ccc2nc(N3CCOCC3)cc(C)c2c1,-12,-1,-20,2,nt,-1
Nc1nc(-c2cccnc2)nc2sc3c(c12)CCCC3,28,-5,80*,-1,0,1
O/N=C/c1ccc(OCc2ccccc2)c(Cl)c1,39,8,58*,0,0,4
COc1cc2c(cc1OC)C(c1cccc(C)c1)CC(=O)N2 (configuration not stated),-4,44*,-8,1,0,-18
NS(=O)(=O)c1ccc(CCNC(=O)c2cc(-c3ccccn3)nc3ccc(Br)cc23)cc1,8,41*,27,-2,0,-11
CCOc1ccc(NC(=S)N(CCc2ccncc2)C(C)C)cc1,-53*,4,-63,3,0,10
O=c1[nH]cc(S(=O)(=O)c2ccccc2)[nH]1,-51*,-8,-60,2,0,-4
Cc1ccc(SCCCn2cncn2)cc1,-71*,9,-79,3,0,-5
CCOc1ccc2nc(NC(=O)Nc3ccccc3)sc2c1,29,-7,74*,2,0,-6
CCOC(=O)c1c(NC(=S)NCc2ccccc2)sc2c1CCN(C(=O)OCC)C2,36,14,72*,3,nt,-9
COCC1CCN(C(=O)C2CCC(=O)N(C3CCCCCC3)C2)CC1 (configuration not stated),-6,-5,2,-5,nt,-3
CCCC(=O)NC(c1ccccc1OC)c1ccc2cccnc2c1O (configuration not stated),-2,1,13,24*,-1,-21
OC12CCCCC1C(c1ccc3c(c1)OCO3)N(Cc1ccc(F)cc1)CC2 (configuration not stated),23,-15,54*,1,0,1
Cc1ccc(C(=O)/C=C/c2ccccc2[N+](=O)[O-])cc1,91,12,135*,-2,0,18
O=C(Cc1nn[nH]n1)Nc1cc(Cl)cc(Cl)c1,-4,29,14,3,nt,-3
COc1ccc(CN(C(=O)c2snc(C(N)=O)c2N)C(C(=O)NC2CCCC2)c2ccc(OC)c(OC)c2)cc1 (configuration not stated),9,7,29,-1,nt,-3
COc1ccc(C(c2c[nH]c3ccccc23)c2c[nH]c3ccccc23)cc1O,7,-44,17,1,0,-7
O=C(CSc1nnc(-c2cnccn2)n1Cc1ccco1)Nc1ccc(Br)cc1,31,18,55*,-3,0,-1
O=C(Nc1ccc2c(c1)OCCO2)C(=S)NCc1ccccc1,45,-2,68*,2,0,-13
CCN(CC)CCn1c2c(c(SCC(=O)NCc3ccccc3)nc1=O)CCC2,-11,nt,-8,nt,nt,nt
Cc1ccc(C2/C(=C(/O)c3cnn(-c4ccccc4)c3C)C(=O)C(=O)N2CCCN2CCOCC2)o1 (configuration not stated),15,nt,32,-2,nt,-2
